A selection: hits, their analogues and other compounds. The true share with any hit is near 1.5%.
S1P4 agonist – S1P4 receptor agonists, primary screen, cell-based. S1P4-expressing cell line, agonist reporter assay. Sphingosine 1-phosphate receptor 4 (Homo sapiens), O95977. actives 0.35% (n = 220,000). activation, % at 4.98 µM. AID 1509, 2009; in the data active = activation above about 11%;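 also: 0% = DMSO vehicle and 100% = reference agonist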
Insulin prom up – insulin promoter activators in MIN6 cells, imaging, high-content screening, mouse beta cells | z-score at 5 µM | actives 0.3% (n = 190,000) | AID 1625, 2009 | MIN6 insulin promoter-GFP reporter; active compounds read high;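 active = z-score above 3 at 5 µM with at least 500 cells counted in the well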
S1P4 antag – S1P4 receptor antagonists, primary screen, cell-based; Sphingosine 1-phosphate receptor 4 (Homo sapiens), O95977; S1P4-expressing cells, antagonist mode, reporter read-out; inhibition, % at 4.98 µM; actives 0.26% (n = 220,000); AID 1510, 2009; in the data active = inhibition above about 29%;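 also: 0% = wells stimulated with agonist and 100% = vehicle wells without agonist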
Hsp70 act – Hsp70 transcriptional activators, primary screen, cell-based, HeLa, Hsp70 promoter luciferase, luminescence, 10 µM; HeLa Hsp70 promoter luciferase reporter; scaled: vehicle 0, proteasome-inhibitor control 100%; activation, % at 10 µM; actives 0.04% (n = 200,000); AID 1203, 2008;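 active = activation above the mean across all tested compounds plus 3 SD, cutoff set per campaign, cut at about 5.5% in these data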;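 also: 100% = MG132 at 30 µM as the positive control and 0% = DMSO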
S1P3 antagonist – S1P3 receptor antagonists, primary screen, cell-based. Sphingosine 1-phosphate receptor 3 (Homo sapiens), Q99500. CHO S1P3 NFAT-BLA reporter, FRET fluorescence, antagonist mode. inhibition, % at 4.98 µM. actives 0.27% (n = 170,000). AID 485, 2006;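 active = inhibition above the plate cutoff, the mean inhibition of test wells on that plate plus 3 SD, cut at about 28% in these data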;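 also: cells challenged with S1P at its EC80 of 0.8 µM; blue over green emission ratio from cleaved BLA substrate after 4 h stimulation; 0% = S1P-stimulated wells and 100% = unstimulated DMSO-only wells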
Target sequence (Q99500 whole entry, looked up): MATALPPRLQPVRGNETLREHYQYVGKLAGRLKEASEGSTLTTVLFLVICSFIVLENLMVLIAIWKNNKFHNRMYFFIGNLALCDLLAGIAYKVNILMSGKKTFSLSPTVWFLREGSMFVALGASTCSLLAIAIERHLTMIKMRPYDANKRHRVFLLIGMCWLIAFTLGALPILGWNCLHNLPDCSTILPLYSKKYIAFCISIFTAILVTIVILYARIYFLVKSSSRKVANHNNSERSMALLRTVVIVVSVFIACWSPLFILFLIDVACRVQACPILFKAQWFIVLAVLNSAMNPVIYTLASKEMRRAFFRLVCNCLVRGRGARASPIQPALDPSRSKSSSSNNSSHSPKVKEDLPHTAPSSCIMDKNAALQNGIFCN
Insulin prom inh – inhibitors of insulin promoter-driven GFP, primary screen, imaging, TRM-6 cells (human fetal islet line), eGFP reporter, cell count | reporter expression induced with tamoxifen | inhibition, % at 2 µM | actives 0.9% (n = 130,000);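 active = inhibition above the mean plus 3 SD, with well images judged a real hit on visual review, cut at about 60% in these data, passing the limit was not always enough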
* = called active by the depositor; nt = no result given.

SMILES	S1P4 agonist	Insulin prom up	S1P4 antag	Hsp70 act	S1P3 antagonist	Insulin prom inh
Cc1cc(Nc2cccc(O)c2)c2ccccc2n1	0.9	-0.05	-17.2	-0.4	4.8	nt
CCOC(=O)C1CCCN(C(=O)COC(=O)c2ccc(C#N)cc2)C1 (stereo not given)	1.3	-0.21	6.8	-0.1	-17.3	-18.9
CC(NC(=O)/C(C#N)=C1\N=C(NC(=O)c2ccco2)c2ccccc21)c1ccccc1 (stereo not given)	0.7	3.68*	3.6	nt	-8.2	nt
O=C(Nc1c2c(nc3ccccc13)CCCC2)c1ccccc1F	-0.8	0.4	13.4	-0.1	5.4	64.3*
COCCN1C(=O)N[C@@H](c2ccc(Br)cc2)C(C(C)=O)=C1C	0.9	nt	-3.3	-0.1	-7.3	40.0
C=CCn1c(-c2oc3nc(-c4ccccc4)cc(-c4ccccc4)c3c2N)n[nH]c1=S	1.8	5.57*	-10.0	-0.4	3.9	nt
CC(C)NC(=O)c1ccc(CS(=O)(=O)c2ccc(Br)cc2)o1	-1.0	1.65	-9.7	-0.1	-3.8	nt
O=C1Nc2ccc(Br)cc2C12NNc1ccccc1O2 (stereo not given)	-2.3	14.4*	12.0	-0.1	-26.7	nt
O=[N+]([O-])c1ccccc1N/N=C\c1ccccc1Cl	-1.0	0.06	-35.6	0.3	nt	nt
COc1ccccc1NC(=O)/C=C1\SCC(=O)N1C	2.0	4.67*	-9.6	-0.4	-8.7	nt
CN(C)CCCNC(CC(=O)Nc1ccc(Cl)cc1)C(=O)O (stereo not given)	nt	nt	nt	nt	-19.5	nt
COc1ccc(CN2C(=O)CCC2(C)C(=O)NC2CCCC2)c(OC)c1 (stereo not given)	0.2	-0.15	1.5	0.1	-3.8	70.0*
Cc1c(C(=O)OCCOC(C)C)[nH]c2c1C(=O)CC(c1ccco1)C2 (stereo not given)	-1.1	nt	14.8	0.6	53.7*	nt
COc1cccc(C(=O)Nc2nc(-c3ccncc3)cs2)c1	-1.4	-0.05	-5.7	-0.1	-2.6	76.5*
CCCCOC(=O)c1[nH]c2c(c1C)C(=O)CC(c1cc(OC)c(OC)c(OC)c1)C2 (stereo not given)	2.3	-2.12	-4.5	-0.2	52.5*	57.1
O=C(CNC(=O)c1ccccc1)OCc1cccc([N+](=O)[O-])c1	0.1	-0.27	-23.5	-0.5	-8.9	-62.1
COC(=O)C1=C(C)N=C2SC(C#N)=C(N)N2C1c1cccc(OC)c1 (stereo not given)	1.1	0.01	-14.8	-0.1	nt	100.0*
CC1CCN(C(=O)CSc2nnc(Cc3cccn3C)n2-c2ccc(F)cc2)CC1	-0.7	-1.61	0.9	-0.3	-27.3	71.4*
CCCC(C)NCC(=O)Nc1ccccc1-c1ccccc1 (stereo not given)	-1.4	-0.9	-12.7	-0.2	nt	-35.1
Cc1ccc2[nH]c3c(NCc4ccco4)ncnc3c2c1	-1.7	-6.84	1.8	-0.6	59.3*	84.8*
Cc1ccccc1C([O-])=Nc1ccc[n+](-c2nc3ccccc3nc2NS(=O)(=O)c2ccccc2)c1	0.0	-0.43	11.0	nt	-13.2	nt
O=C(/C=C/c1cccs1)N1CCOCC1	0.9	-5.7	-3.1	-0.3	-3.4	35.7
CCOc1ccc(NC(=O)C2CCC(C)(C(=O)O)C2(C)C)cc1 (stereo not given)	1.1	3.64*	-2.6	-0.1	9.9	nt
CON1C(=O)CN(C(C)=O)C1c1ccc(Cl)cc1Cl (stereo not given)	-5.7	-0.96	0.5	-0.2	nt	3.6
C/C(CCC12CC3CC(CC(C3)C1)C2)=N\NC(N)=S	-2.4	nt	15.6	-0.6	nt	-40.6
SMILES	S1P4 agonist	Insulin prom up	S1P4 antag	Hsp70 act	S1P3 antagonist	Insulin prom inh
COc1ccc(-c2ccc(-c3nc4c(c(=O)[nH]c(=O)n4Cc4ccccc4)n3C)o2)c([N+](=O)[O-])c1	0.9	-0.97	-12.4	-0.1	-6.2	-7.4
CCOC(=O)N1CCN(C(=O)NC2CCCCC2)CC1	0.7	3.74*	0.8	-0.1	nt	-29.7
Cc1nc2cc(C(=O)O)ccc2n1-c1ccccc1	-0.1	1.26	-22.4	-0.1	4.7	nt
CC1CCCCN1C(=O)Cn1nnc(-c2cccnc2)n1 (stereo not given)	0.6	1.15	-20.8	0.2	-2.5	-50.0
Cc1cc(C)cc(N=c2c([N+](=O)[O-])nn(-c3cccc(Cl)c3)n2O)c1	2.2	-1.2	-17.2	-0.4	nt	26.7
Cc1ccc(S(=O)(=O)N(C)C)cc1NC(=O)COC(=O)CCC(=O)c1ccc(F)cc1	-0.8	-0.4	-26.1	-0.6	-14.2	nt
Cc1ccc(S(=O)(=O)N(C)C)cc1NC(=O)COC(=O)/C(=C/c1ccc(F)cc1)c1cccs1	0.1	0.22	-4.2	0.2	-15.2	64.3*
CN(CCc1ccccn1)c1ncnc2[nH]ncc12	1.2	0.16	-9.3	0.0	5.6	75.0*
C/C(=N\Nc1cc(C)nc(-c2ccccc2O)n1)c1ccccc1O	-1.1	-0.51	-7.4	nt	-3.2	nt
O=C(COC(=O)c1ccncc1)NCc1ccccc1	-3.2	0.48	-6.0	-0.3	9.5	25.8
O=C(NC(=S)N1CCN(Cc2ccccc2)CC1)c1ccco1	1.9	-0.19	-5.7	-0.2	-14.3	nt
CSc1nc2cc(F)c(F)cc2n1C	1.5	0.6	-14.7	-0.1	-9.1	86.5*
O=C(O)c1ccc(S(=O)(=O)c2ccc3c(c2)C(=O)N(CC2CCCO2)C3=O)cc1 (stereo not given)	-3.8	-0.37	4.0	-0.1	-15.1	-71.4
Cc1ccc(-n2c(CNc3ccc(F)cc3)nnc2SCC(=O)NCc2ccco2)cc1	0.6	-0.14	-6.6	-0.2	8.3	nt
CCN1C(=O)CSc2ccc(C(=O)NCc3ccccc3OC)cc21	-3.9	3.1*	-15.7	0.1	nt	-3.3
COc1ccc(-n2c(Cc3cccn3C)nnc2SCC(=O)NC2CCCC2)cc1	-0.1	nt	-17.9	0.2	-9.4	100.0*
O=C(Nn1c(-c2ccc(Br)cc2)nc2ccccc2c1=O)c1cccnc1	2.4	-0.37	-15.7	-0.3	-21.0	77.8*
CCN(CC)S(=O)(=O)c1cccc(-c2nnc(SCc3nc4ccccc4s3)o2)c1	-1.4	nt	-7.3	-0.2	nt	86.7*
COc1ccc(-c2n[nH]c3c2C(c2ccc(OC)c(OC)c2)N(c2ccccc2)C3=O)cc1 (stereo not given)	0.1	nt	-9.3	-0.2	nt	69.4*
CCCCSc1nc(N)c(NC(=O)c2ccco2)c(=O)[nH]1	1.8	-0.11	-19.0	0.0	-34.1	nt
Cc1ccc(-c2nnn(CCC(=O)N3CCCCC3C)n2)cc1 (stereo not given)	0.3	0.07	-1.6	-0.2	1.2	71.4*
CCOc1ccc(CCNC(=O)COC(=O)c2ccc(OC)c(OC)c2OC)cc1OCC	0.5	-0.69	-10.6	0.1	-18.2	nt
COc1ccc(OC)c(NC(=S)NCc2ccccc2OC)c1	0.1	-0.21	-3.7	-0.3	-6.2	nt
O=C(CCCOc1ccc(Cl)cc1Cl)N/N=C/c1ccco1	1.4	0.1	-9.5	-0.3	-4.1	78.6*
CCC(C(=O)NC(C)(C)C)N(C(=O)Cn1nnc(-c2cccs2)n1)c1cnc2ccccc2c1 (stereo not given)	-0.1	-0.78	-9.2	0.2	nt	2.7

High-throughput results: PubChem, several laboratories
